# In the supplement of paper PMC6555819:
# Assays:
# Assay in all cases: PBM binding z-score (relative to random genomic background probes); higher = stronger binding; sequences stand for … in GC…GCGATTGACAGCGTAGAATGAAGG
# [1] = tested on: PPARg:RXRa DBDmut IVT, anti-RXR (DBD mutation: RXRa K156A/R161A, NR concentration 270 nM, RXRa partner concentration 90 nM)
# Summary of the method: (§1)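 Antibodies against each partner of ligand-free nuclear receptor dimers (one per run) detected binding on custom Agilent 4×180K protein-binding microarrays after 1 h incubation. The double-stranded probes had 34-nt variable regions carrying direct-repeat seeds, single-nucleotide variants, half-site ablations and random human genomic background sequences. Binding z-scores, from regression-normalized fluorescence, use the random background probes as reference.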
# [2] = tested on: PPARg:RXRa IVT, anti-PPARg (NR concentration 270 nM, RXRa partner concentration 90 nM)
# Summary of the method: as §1
# [3] = tested on: PPARg DBDmut:RXRa IVT, anti-PPARg (DBD mutation: PPARg1 K132A/R137A, NR concentration 270 nM, RXRa partner concentration 90 nM)
# Summary of the method: as §1
# [4] = tested on: PPARg DBDmut IVT, anti-PPARg (DBD mutation: PPARg1 K132A/R137A, NR concentration 270 nM)
# Summary of the method: as §1
# [5] = tested on: PPARg homodimer (NR concentration 180 nM)
# Summary of the method: as §1
# [6] = tested on: PXR:RXRa (NR concentration 270 nM, RXRa partner concentration 90 nM)
# Summary of the method: as §1
# [7] = tested on: PXR homodimer (NR concentration 270 nM)
# Summary of the method: as §1
# [8] = tested on: RARa:RXR (NR concentration 270 nM, RXRa partner concentration 90 nM)
# Summary of the method: as §1
# [9] = tested on: RARa homodimer (NR concentration 270 nM)
# Summary of the method: as §1
# [10] = tested on: RARb:RXRa (NR concentration 270 nM, RXRa partner concentration 90 nM)
# Summary of the method: as §1
# [11] = tested on: RARb homodimer (NR concentration 270 nM)
# Summary of the method: as §1
# [12] = tested on: RARg:RXRa (NR concentration 270 nM, RXRa partner concentration 90 nM)
# Summary of the method: as §1
# [13] = tested on: RARg homodimer (NR concentration 270 nM)
# Summary of the method: as §1
# [14] = tested on: RXRa DBDmut IVT, anti-RXR (DBD mutation: RXRa K156A/R161A, NR concentration 90 nM)
# Summary of the method: as §1
# [15] = tested on: RXRa homodimer (NR concentration 180 nM)
# Summary of the method: as §1
# [16] = tested on: THRa:RXRa (NR concentration 90 nM, RXRa partner concentration 90 nM)
# Summary of the method: as §1
# [17] = tested on: THRa homodimer (NR concentration 90 nM)
# Summary of the method: as §1
# [18] = tested on: VDR:RXRa (NR concentration 270 nM, RXRa partner concentration 90 nM)
# Summary of the method: as §1
# [19] = tested on: VDR homodimer (NR concentration 270 nM)
# Summary of the method: as §1
Sequence,PBM binding z-score [1],PBM binding z-score [2],PBM binding z-score [3],PBM binding z-score [4],PBM binding z-score [5],PBM binding z-score [6],PBM binding z-score [7],PBM binding z-score [8],PBM binding z-score [9],PBM binding z-score [10],PBM binding z-score [11],PBM binding z-score [12],PBM binding z-score [13],PBM binding z-score [14],PBM binding z-score [15],PBM binding z-score [16],PBM binding z-score [17],PBM binding z-score [18],PBM binding z-score [19]
TCTAGTTGGTCAGAGGTCACACACTCGAAATGCG,2.47,4.96,1.28,0.861,4.45,5.4,1.74,5.99,1.84,4.49,4.5,6.07,5.24,1.92,6.47,3.99,2.52,4.95,3.35
CCTAGCGGGCCAGGGTCACTCAAGCATTTCGCTT,-0.418,0.39,-1.58,-1.58,0.563,2.61,-0.612,3.38,-0.206,2.53,2.48,3.06,2.4,-0.0113,3.72,2.72,1.19,2.36,1.28
CGAACTAGGTCAGCACAGGACAGTGAAGGATGAT,7.7,7.61,0.871,0.245,1.37,1.42,-0.395,1.03,0.213,3.65,2.69,3.27,4.34,0.563,1.68,3.81,0.48,0.981,-0.111
CCTAGCAGGCCAGGGTCACTCAAGCATTTCGCTT,0.393,0.98,-0.961,-1.38,1.04,2.63,-0.595,3.17,-0.537,2.73,2.82,3.21,2.84,0.493,3.9,2.92,1.2,2.48,1.25
ACTATTAGGTGACTTAGGGCAACCGATACGACGC,4.96,3.9,1.48,0.993,0.861,0.146,0.0513,0.9,1,1.31,1.39,1.18,1.29,0.234,0.903,2.76,0.89,0.474,-0.344
CGTCAAAGTTCAAGGTAACGTAGCAGAAAGCAGC,0.831,2.13,0.429,0.415,4.56,4.44,3.02,3.64,2.42,5.1,3.85,5.5,6.15,4.38,4.75,3.01,1.09,3.6,3.26
TCTTGTAGATGAACAGGAGGTTAAGAAAGATCGA,1.53,0.277,0.804,0.789,0.0799,0.598,-0.154,0.883,0.212,0.279,0.252,0.473,0.0838,0.572,0.784,0.65,-0.383,0.644,-0.297
GGAACGAGGGCAAGTTTATAGCAGAGTTTGATGG,3.91,2.81,0.157,-0.37,0.767,1.13,1.44,0.25,-0.0736,2.6,1.78,1.5,2.19,2.62,0.81,1.07,0.0695,1.32,2.89
TTATCAAGGTGAAGGTCGTTGATCCCTCTGTAGA,2.89,3.99,1.51,0.341,1.18,1.66,0.515,2.18,-0.235,2.21,1.82,1.55,1.33,0.598,1.89,2.68,1.3,1.55,1.23
CCTACAGGGTCAGCTAGGCCAGAGTAGGGACGGC,0.563,1.44,-0.42,-1.17,1.25,1.92,-0.627,2.68,-0.295,4.03,3.06,4.32,4.38,1.01,4.59,3.02,0.663,3.53,0.899
TCGAGTAGGTTAGTTGGGGCATTCAGCCAACATA,2.05,1.73,-0.651,-0.228,0.105,-0.283,-0.15,0.117,-0.0281,0.529,0.525,-0.065,-0.0945,0.0825,-0.226,1.01,-0.251,0.811,-0.0385
CAAACTAGGTCATAGAGGTCAAAGTCCGTGCGTA,8.2,8.54,1.02,1.45,5.21,6.75,12.4,6.77,2.28,5.12,5.51,6.95,7.46,3.57,7.64,4.64,2.63,7.8,7.04
CCGACTGGGGCAGAATGGTTACCATACCATCCGG,1.42,0.943,-0.354,-1.29,0.0556,-1.05,-0.973,-0.83,-0.164,0.0446,-0.435,0.00778,0.0342,-0.908,-0.122,-0.891,-0.862,-0.638,-0.629
AGAATGAGGTTCTTAAGATCAGGGAATTGCGGTC,0.324,0.283,0.378,-0.225,-0.0988,-0.118,-0.179,-0.0748,-0.832,0.0675,-0.377,-0.106,-0.186,0.301,-0.00148,0.365,0.000852,0.0724,-0.0897
ATCTCTAGGTAACCAAGTTCAATGAATGCCGAAC,3.3,3.19,0.675,1.22,1.22,2.72,3.6,1.33,1.18,1.43,1.68,0.955,1.08,1.64,0.925,1.89,0.952,4.66,3.84
